Results with a measured potency or affinity are listed apart. Active and inactive are the calls of the source. The rule behind the calls is not given here.

This note sets out measurements from PubChem BioAssay AID743047 (Broad Institute, 2013).

A short description of this test: PAX5 activity inhibitors, dose response, selectivity assay for PAX8 inhibitor project, cell-based, plate reader, dry powder samples (AID 743047). Particulars: cell-based PAX5 selectivity counter-screen; series mostly up to 50 µM. A general note: A counterscreen serves to expose hits that act by an unwanted route or on another target.
Consider `N#C[C@H]1[C@@H](c2ccc(C#Cc3cccc(F)c3)cc2)[C@@H](CO)N1C(=O)C1CCCC1`, for which the compound was called inactive.
As for `C[C@@H]1CN([C@H](C)CO)C(=O)CCCn2cc(nn2)CO[C@H]1CN(C)C(=O)Nc1ccc(-c2cccs2)cc1`, the outcome was inactive.
Regarding `Cc1ccc2cccc(NS(=O)(=O)c3ccccc3)c2n1`, the compound was called inactive.
`COc1ccc(S(=O)(=O)Nc2ccc3c(c2)CC(=O)N([C@@H](C)CO)C[C@@H](C)[C@@H](CN(C)Cc2ccc(-c4ccccc4)cc2)O3)cc1`: the call was inactive.
In the case of `CC1(C)CC(=O)c2sc(NC(=O)CCS(=O)(=O)c3ccccc3)nc2C1`, the outcome was inactive.
Take `C[C@H](CO)N1C[C@H](C)[C@H](CN(C)C(=O)Nc2ccc(-c3cccs3)cc2)OCc2cnnn2CCCC1=O`: the call was inactive.
As to `CN(C[C@H]1N[C@@H](CO)[C@@H]1c1ccc(C2=CCCC2)cc1)C(=O)c1ccc(F)cc1`, the activity change, negative = inhibition was 225% [at 8 µM] (inactive).
For `COc1cc(/C=C2\SC(=S)N(CCC(=O)N3CCCCC3)C2=O)cc(OC)c1OC`, the call was inactive.
Turning to `COCC(=O)N1[C@H](CO)[C@H](c2ccc(-c3cccnc3)cc2)[C@@H]1C#N`, the result was inactive.
Take `Cc1ccc(-c2csc(NC3OC(=O)c4ccccc43)n2)cc1` (stereo unspecified): the result was inactive.
Regarding `Cc1cc(NC(=O)CCCS(=O)(=O)c2nc(-c3cccs3)cc(C(F)(F)F)n2)no1`, the call was inactive.
